Data reported in PubChem BioAssay.
Unmarked numbers belong to inactive results. For some of these results: Entries with a potency or affinity are not part of this list. The source made the active and inactive calls. Unless noted, the rule behind the calls is not given here.

Assays:
[1] = antimalarial activity against Dd2 strain (AID 2302;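 active = growth inhibition above 50% at the single 2 µM test dose, taken to imply half-maximal potency below 2 µM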;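 note: 0% = DMSO untreated growth and 100% = chloroquine plus artemisinin killed control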); settings: P. falciparum Dd2 in RBCs, LDH growth readout, 72 h; at 2 µM; active compounds read high
[2] = HepG2 cytotoxicity, primary screen, cytotoxicity control for P. falciparum antimalarial project, cell-based, ATP luminescence (AID 2303;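 active = inhibition above 50%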;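 note: 0% = DMSO wells and 100% = digitonin-killed cells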); settings: HepG2 viability, 24-48 h, at 10 µM, active compounds read high
[3] = target: L-lactate dehydrogenase (Plasmodium falciparum (isolate CDC / Honduras)) (UniProt Q27743); test: PfLDH activity inhibition – cell lysate, 3D7 strain, counter-screen for P. falciparum growth inhibition project (AID 2304);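 note: 0% = vehicle and 100% = reference inhibitor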; settings: P. falciparum 3D7 crude extract, LDH APAD/NBT absorbance; at 2 µM; active compounds read high
Sequence of L-lactate dehydrogenase (Plasmodium falciparum (isolate CDC / Honduras)) (Q27743 whole entry, looked up): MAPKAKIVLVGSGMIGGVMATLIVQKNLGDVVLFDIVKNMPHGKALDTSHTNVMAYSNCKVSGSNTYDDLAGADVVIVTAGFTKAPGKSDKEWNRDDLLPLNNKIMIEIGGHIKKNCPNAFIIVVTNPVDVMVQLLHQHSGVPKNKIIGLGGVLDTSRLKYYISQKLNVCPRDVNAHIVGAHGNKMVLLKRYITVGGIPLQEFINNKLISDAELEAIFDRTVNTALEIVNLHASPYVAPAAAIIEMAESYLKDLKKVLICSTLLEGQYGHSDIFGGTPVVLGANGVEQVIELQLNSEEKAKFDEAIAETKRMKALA

[4] = inhibition of 3D7 malaria parasite growth – strain 3D7 (AID 2306);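 note: 0% = DMSO wells and 100% = chloroquine plus artemisinin control wells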; settings: P. falciparum 3D7 erythrocytic growth, LDH absorbance, 72 h; at 2 µM; active compounds read high
[5] = target: Calcium-dependent protein kinase 1 (Plasmodium falciparum (isolate 3D7)) (UniProt P62344); test: PfCDPK1 kinase inhibitors, biochemical, TCAMS library (AID 1159585; cut-off not given, nearly all actives have IC50 up to about 0.98 µM;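 note: inhibitors leave more ATP so luminescence rises with inhibition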); settings: recombinant PfCDPK1, Kinase-Glo ATP depletion luminescence
Sequence of Calcium-dependent protein kinase 1 (Plasmodium falciparum (isolate 3D7)) (P62344 whole entry, looked up): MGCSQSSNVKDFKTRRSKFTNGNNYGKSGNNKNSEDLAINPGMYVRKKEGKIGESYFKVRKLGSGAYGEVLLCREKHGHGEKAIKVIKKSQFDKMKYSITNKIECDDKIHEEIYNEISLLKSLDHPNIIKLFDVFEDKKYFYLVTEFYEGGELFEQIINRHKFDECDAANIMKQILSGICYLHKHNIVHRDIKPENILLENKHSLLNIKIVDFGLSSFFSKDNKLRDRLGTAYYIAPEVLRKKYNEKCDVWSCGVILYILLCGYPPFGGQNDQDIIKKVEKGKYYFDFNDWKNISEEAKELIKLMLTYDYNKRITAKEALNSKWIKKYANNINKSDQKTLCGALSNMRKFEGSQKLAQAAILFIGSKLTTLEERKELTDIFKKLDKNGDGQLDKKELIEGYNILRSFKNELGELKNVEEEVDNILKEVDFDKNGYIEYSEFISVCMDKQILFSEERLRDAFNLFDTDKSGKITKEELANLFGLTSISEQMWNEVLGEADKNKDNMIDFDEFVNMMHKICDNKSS

[6] = target: Plasmodium falciparum protein kinase 6 (PK6, PF3D7_1337100) (UniProt Q8IDW1); test: PfPK6 kinase inhibitors, biochemical, TCAMS library (AID 1159586); settings: recombinant PfPK6, Kinase-Glo ATP depletion luminescence
Sequence of Plasmodium falciparum protein kinase 6 (PK6, PF3D7_1337100) (Q8IDW1 1-305): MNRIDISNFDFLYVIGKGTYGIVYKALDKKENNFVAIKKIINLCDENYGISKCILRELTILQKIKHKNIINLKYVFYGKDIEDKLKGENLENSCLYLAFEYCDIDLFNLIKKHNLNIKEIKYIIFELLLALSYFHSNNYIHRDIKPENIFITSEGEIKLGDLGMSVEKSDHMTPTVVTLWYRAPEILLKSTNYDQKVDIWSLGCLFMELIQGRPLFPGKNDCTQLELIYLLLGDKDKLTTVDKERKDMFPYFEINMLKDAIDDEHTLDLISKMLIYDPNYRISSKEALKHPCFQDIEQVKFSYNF

[7] = target: Protein kinase 7 (PK7), Plasmodium falciparum 3D7 (PF3D7_0213400) (UniProt Q7YTF7); test: inhibition of Plasmodium PK7 catalytic activity – biochemical, TCAMS antimalarial set, Kinase-Glo luminescence (AID 1159587); settings: recombinant PfPK7, Kinase-Glo ATP depletion luminescence
Sequence of Protein kinase 7 (PK7), Plasmodium falciparum 3D7 (PF3D7_0213400) (Q7YTF7 1-343): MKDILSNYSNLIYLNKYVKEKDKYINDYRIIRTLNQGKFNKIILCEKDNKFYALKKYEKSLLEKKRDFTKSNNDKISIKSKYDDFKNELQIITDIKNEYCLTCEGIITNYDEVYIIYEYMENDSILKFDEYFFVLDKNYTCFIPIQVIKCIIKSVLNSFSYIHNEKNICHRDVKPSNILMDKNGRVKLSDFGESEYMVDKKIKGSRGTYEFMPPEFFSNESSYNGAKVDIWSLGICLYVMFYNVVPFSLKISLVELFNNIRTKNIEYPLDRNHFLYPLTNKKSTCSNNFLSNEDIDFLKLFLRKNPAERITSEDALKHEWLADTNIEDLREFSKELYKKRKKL

[8] = target: Calcium-dependent protein kinase 4 (Plasmodium falciparum (isolate 3D7)) (UniProt Q8IBS5); test: PfCDPK4 kinase inhibitors, biochemical, TCAMS library (AID 1159588; cut-off not given, nearly all actives have IC50 up to about 0.91 µM); settings: recombinant PfCDPK4, Kinase-Glo ATP depletion luminescence
Sequence of Calcium-dependent protein kinase 4 (Plasmodium falciparum (isolate 3D7)) (Q8IBS5 whole entry, looked up): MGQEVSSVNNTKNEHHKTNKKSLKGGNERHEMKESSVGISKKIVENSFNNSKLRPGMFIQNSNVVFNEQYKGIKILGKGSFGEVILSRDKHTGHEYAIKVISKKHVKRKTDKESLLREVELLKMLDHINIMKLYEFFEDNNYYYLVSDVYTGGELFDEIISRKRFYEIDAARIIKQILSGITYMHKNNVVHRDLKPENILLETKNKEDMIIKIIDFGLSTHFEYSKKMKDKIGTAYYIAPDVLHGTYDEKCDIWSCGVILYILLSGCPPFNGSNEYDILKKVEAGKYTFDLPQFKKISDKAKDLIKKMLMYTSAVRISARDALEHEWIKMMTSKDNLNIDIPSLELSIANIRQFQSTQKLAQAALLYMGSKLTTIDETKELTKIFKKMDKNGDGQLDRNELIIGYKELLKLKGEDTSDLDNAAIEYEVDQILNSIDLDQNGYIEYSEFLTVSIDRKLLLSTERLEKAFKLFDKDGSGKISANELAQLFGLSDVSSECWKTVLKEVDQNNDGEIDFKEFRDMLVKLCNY

Row | SMILES | growth inhibition [1] | inhibition [2] [%] | inhibition [3] [%] | growth inhibition [4] | outcome [5] | outcome [6] | outcome [7] | outcome [8]
1 | CCCCCCNc1c2ccccc2nc2ccccc12 | 32% | 24 | -3 | 97% (active) | inactive | inactive | inactive | inactive
2 | Clc1ccc2c(NCCNc3ccnc4cc(Cl)ccc34)ccnc2c1 | 96% (active) | 6 | -6 | 101% (active) | inactive | inactive | inactive | inactive
3 | NOCCCOc1ccc(Cl)cc1 | 0% | 12 | 0 | 98% (active) | inactive | inactive | inactive | inactive
4 | CCN(CC(C)O)C(=O)c1ccc(-c2ccc(-c3nc4c(C)cccc4[nH]3)cc2)cc1 (stereo not given) | 13% | 18 | -5 | 94% (active) | inactive | inactive | inactive | inactive
5 | Cc1ccccc1C1CCN(C2CCC(NC(=O)/C=C/c3cccc(F)c3)CC2)CC1 (stereo not given) | 38% | 46 | -3 | 84% (active) | inactive | inactive | inactive | inactive
6 | CCCOc1cccc(C(=O)N[C@@H](Cc2ccccc2)[C@H](O)CNCc2cccc(OC)c2)c1 | 18% | 14 | -3 | 102% (active) | inactive | inactive | inactive | inactive
7 | COc1ccc(Cl)cc1S(=O)(=O)Nc1cccc(CCN2CCC(N3CCCCC3)CC2)c1 | 9% | 33 | 4 | 101% (active) | inactive | inactive | inactive | inactive
8 | CC(=O)Nc1ccc(CN2Cc3ccc(NC(=O)Nc4ccc(Oc5ccccc5)cc4)cc3C2)s1 | 25% | 9 | 6 | 91% (active) | inactive | inactive | inactive | inactive
9 | CC(C)C(C)(C#N)NC(=O)CSc1nc2ccc([N+](=O)[O-])cc2s1 (stereo not given) | 81% (active) | -11 | 3 | 95% (active) | inactive | inactive | inactive | inactive
10 | N#CC(CC(=O)c1ccc(Cl)cc1)c1cccc(F)c1 (stereo not given) | 4% | 5 | 4 | 97% (active) | inactive | inactive | inactive | inactive
11 | Cc1cc(N(C)C)nc(Nc2ccc(NC(=O)c3ccccc3F)cc2)n1 | 26% | 0 | 4 | 89% (active) | inactive | inactive | inactive | inactive
12 | COc1ccc(CNCc2ccccc2)cc1-c1ccc(S(=O)(=O)NCCN2CCCC2)cc1 | 39% | 38 | -1 | 96% (active) | inactive | inactive | inactive | inactive
13 | Cc1cc(CNCCCCCCCNCc2cccc([N+](=O)[O-])c2)ccc1O | -5% | 6 | -1 | 100% (active) | inactive | inactive | inactive | inactive
14 | O=C(Nc1ccc2c(c1)CCN2C1CCN(Cc2cccc3cc[nH]c23)C1)c1ccco1 (stereo not given) | 86% (active) | -1 | 2 | 88% (active) | inactive | inactive | inactive | inactive
15 | COc1ccc(NC(=O)c2cc(-c3ccc(NC(C)=O)cc3)cnc2N)cc1 | 5% | 10 | 4 | 98% (active) | inactive | inactive | inactive | inactive
16 | CC(C)(C)c1ccc(NC(=O)c2cccc(CN3CCCN(Cc4ccc(F)cc4)CC3)c2)cc1 | 2% | 35 | 0 | 88% (active) | inactive | inactive | inactive | inactive
17 | CNCCNCc1ccc(-c2cccc(-c3nc4ccc(C(F)(F)F)cc4[nH]3)c2)cc1 | 77% (active) | 27 | 1 | 98% (active) | inactive | inactive | inactive | inactive
18 | Cc1cc(-c2ccc(O)c(CNC3CCCCC3)c2)cnc1N | 100% (active) | 27 | -4 | 102% (active) | inactive | inactive | inactive | inactive
19 | O=C(C=Cc1ccc(C(=O)Nc2ccc(C3=NCCN3)cc2)cc1)Nc1ccc(C2=NCCN2)cc1 | 101% (active) | -7 | 3 | 97% (active) | inactive | inactive | inactive | inactive
20 | CC1CN(Cc2cccc(-c3ccc(-c4nc5ccc(F)cc5[nH]4)cc3)c2)CC(C)O1 (stereo not given) | 88% (active) | 45 | -3 | 87% (active) | inactive | inactive | inactive | inactive
